# Screening results (PubChem BioAssay)
# In the library only some 2.7% were active in any assay of this set; here they are far more common.
# CFTR F508del cor: F508del CFTR correction, initial screen, CFBE line, single point. hit rate 0.36% among 350,000. AID 720511, 2013. CFBE cells, YFP halide quenching; stimulated with forskolin plus potentiator P3; % fluorescence drop versus neutral controls. activity (quench increase), % at 7.58 µM;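 active = mean added fluorescence quench of at least 8% versus neutral control, with both replicates also reaching 8%; inconclusive = only one of the mean or replicate conditions met; inactive = mean below 8% and not both replicates reaching 8%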;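 also: cells transiently co-express mutant CFTR-F508del with the halide-sensitive YFP; corrector assay measuring rescue of mutant channel to the surface after 24 h compound exposure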
# Wnt act: Wnt/beta-catenin pathway activators, primary screen, cell-based, plate reader, single point. Wnt/beta-catenin reporter cell assay, activator. activation, % at 9.35 µM. hit rate 1.2% among 300,000; in the data active = activation above about 30%, passing the limit was not always enough; inconclusive = no clear call, values can overlap the other calls;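 also: 0% = neutral control wells and 100% = positive control wells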
# Env fusion inh: inhibitors of HIV-1 Env-driven cell-cell fusion, primary screen, HeLa-JRFL effector, CEM21 target cells, luciferase | hit rate 1.1% among 360,000 | inhibition, % at 12.3 µM;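 active = mean replicate inhibition score of at least 50 and every replicate individually at or above 50; inconclusive = only one of the two criteria met; inactive = mean below 50 and not all replicates reaching 50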;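 also: 0% = plate neutral controls and 100% = maraviroc near 300 nM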
# MITF TRPM1 HTS: activators of MITF-driven TRPM1 promoter reporter, primary screen, cell-based, SK-MEL-5, luciferase, single point. SK-MEL-5 TRPM1-promoter luciferase, 24 h; % of positive control, neutral wells = 0. AID 588334, 2011. hit rate 0.75% among 300,000. activation, % at 12.5 µM;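 active = mean activation of at least 80% with every replicate also reaching 80%; inconclusive = mean reaches 80% but some replicate falls short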;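 also: 0% = neutral control wells and 100% = parthenolide positive control wells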
# GSIS activator: GLuc luminescence reporter in INS-1E cells, primary screen for activators of glucose-dependent secretion of insulin; hit rate 0.61% among 370,000; AID 743287, 2014; activation, % at 16.6 µM; INS-1E GLuc reporter insulin secretion, 2-3 h;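 active = lowest replicate activation of at least 40%, so every replicate reaches that level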;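 also: 0% = median of neutral control wells and 100% = median of IBMX positive control wells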
# An asterisk follows results filed as active; ? = inconclusive; · = no result shown; [ ] = remark or other dose.
SMILES,CFTR F508del cor,Wnt act,Env fusion inh,MITF TRPM1 HTS,GSIS activator
Cc1ccc(C(=O)NN=CC(=O)c2ccccc2)c(C)c1,-3,34*,·,61,5
Cc1ccc(S(=O)(=O)c2nc(-c3ccccc3Br)oc2N(C)C)cc1,-1,-5,-16,10,21
CNc1nc(Sc2ccccc2)cc(C(F)(F)F)n1,·,-3,-453,·,51*
C[C@@H]1CCCCO[C@H](CN(C)S(=O)(=O)c2cccs2)[C@@H](C)CN([C@@H](C)CO)C(=O)c2cc(NS(=O)(=O)c3cccs3)ccc2O1,-1,·,·,·,0
C[C@H](CO)N1C[C@H](C)[C@H](CN(C)S(=O)(=O)c2cccs2)Oc2ccc(NC(=O)NC3CCCCC3)cc2C1=O,-1,·,8[16.7 µM],·,-14
Cc1ccc(-c2ccc3c(c2)O[C@@H](CN(C)S(C)(=O)=O)[C@@H](C)CN([C@@H](C)CO)S3(=O)=O)cc1,1,·,-7[16.7 µM],·,2
O=C(O)c1ccc2c(c1)SC1=NS(=O)(=O)CCN12,-1,-1,0,-11,-7
COc1cccc(NC(=O)CN(C)C(=O)Cn2[nH]c(=O)c3ccccc3c2=O)c1,-4,-3,-1,-2,41*
COC(=O)[C@]1(Cc2ccccc2)N[C@H](CN(C)S(=O)(=O)c2ccc(C(F)(F)F)cc2)[C@@H]2C(=O)N(Cc3ccccc3)C(=O)[C@@H]21,-1,-2,69*,-2,21
Cc1ccc([N+](=O)[O-])cc1S(=O)(=O)Nc1cccc(-c2ccc(N3CCOCC3)nn2)c1,0,14,-8,88*,4
CCOC(=O)c1cc2c(nc1N)CCCC2,-1,7,2,7,19
CCCNC(=O)Nc1ccc2c(c1)C(=O)N(C)C[C@H](OC)[C@H](C)CN(Cc1ccc(-c3ccccn3)cc1)[C@@H](C)CO2,-1,·,6[16.7 µM],·,-23
CSc1ncccc1C(=O)Nc1ncc(C)s1,1,-1,-9,9,-8
COC(=O)COc1ccc(C)cc1-n1nc2ccccc2n1,-1,-2,6,2,48*
COC(=O)C1=C(C)N(Cc2cccc(C(F)(F)F)c2)C(=NCc2ccc3c(c2)OCO3)NC1c1ccc(Cl)cc1 (stereo unspecified),-1,-12,63*,·,146*
Cc1noc(C)c1S(=O)(=O)Nc1ccc2c(c1)C(=O)N([C@@H](C)CO)C[C@@H](C)[C@H](CN(C)Cc1ccc(C(=O)O)cc1)O2,-3,·,·,·,6
COc1ccccc1C(=O)O/N=C(\N)c1ccccc1Cl,-1,70*,-90,41,16
CCC(=O)N[C@H]1CC[C@H](CC(=O)NCc2ccc(OC)cc2)O[C@H]1CO,-3,·,1[16.7 µM],·,13
COc1ccc(NC(=O)N(C)C[C@H]2OCCCC[C@@H](C)Oc3ccc(NS(=O)(=O)c4c(C)noc4C)cc3C(=O)N([C@@H](C)CO)C[C@H]2C)cc1,-1,·,-16[16.7 µM],·,-5
COc1ccccc1C1=NOC(COC(=O)c2ccc([N+](=O)[O-])cc2)C1 (stereo unspecified),1,41*,-3,·,6
C[C@H](CO)N1C[C@H](C)[C@H](CN(C)S(=O)(=O)c2ccccc2)Oc2ccc(NS(=O)(=O)c3cccs3)cc2CC1=O,0,·,64*[16.7 µM],·,-15
O=C(Nc1ccc2nc(-c3ccco3)[nH]c2c1)c1ccco1,·,37*,-133,·,·
Cc1cccc(C)c1-n1nnnc1C(c1ccnc2ccccc12)N(Cc1ccccc1)Cc1ccccc1 (stereo unspecified),-3,-2,90*,·,-11
CCCOc1ccc(-c2nnc(N)s2)cc1,·,36*,-130,60,·
Cc1ccc2cc(CCNC(=O)c3ccco3)c(=O)[nH]c2c1C,-2,?,-27,104*,5
SMILES,CFTR F508del cor,Wnt act,Env fusion inh,MITF TRPM1 HTS,GSIS activator
COc1ccccc1NC(=O)CNC(c1ccccc1)c1ccccc1,0,-1,22,4,·
CCCn1cnc2cc(NC(=O)c3ccco3)ccc21,-3,28,-27,14,7
Cc1cc(SCn2nnc3ccccc3c2=O)nc2ccccc12,·,1,5,23,12
c1ccc(OCCOc2ncnc3sccc23)cc1,·,42*,-35,41,·
C[C@H](CO)N1C[C@H](C)[C@H](CN(C)C(=O)Nc2ccc3c(c2)OCO3)OCCCC[C@H](C)Oc2ccc(NC(=O)NC3CCCCC3)cc2C1=O,-2,·,11[16.7 µM],·,3
C/C(=N\OCc1cccc(C(=O)O)c1)c1ccc(Cl)cc1,·,5,62*,·,-6
CCS(=O)(=O)N1Cc2ccccc2CC1C(=O)NCC12CC3CC(CC(C3)C1)C2 (stereo unspecified),·,-3,86*,·,·
C[C@@H]1CCCCO[C@H](CN(C)Cc2ccccc2)[C@@H](C)CN([C@H](C)CO)C(=O)c2cc(NC(=O)Nc3ccc(C(F)(F)F)cc3)ccc2O1,4,·,4[16.7 µM],·,6
O=C(NC(=O)c1ccccc1)Nc1ccccc1,3,36*,-74,3,·
O=C(COC(=O)c1ccccc1F)NC1CCCC1,-2,3,19,-8,22
COc1ccc(-c2csc(Nc3cccc(C)n3)n2)cc1,4,8,-232,·,9
CCCNC(=O)Nc1ccc2c(c1)C(=O)N(C)C[C@H](OC)[C@H](C)CN(CC1CCCC1)[C@H](C)CO2,-2,·,·,·,16
O=C(O)c1cc(N/N=C/C=C/c2ccccc2[N+](=O)[O-])ccc1Cl,1,60*,-44,56,-8
